# From PubChem BioAssay (NCATS)
# Inconclusive results are not listed. Where a call stands in place of a potency, no number is given. Activity calls are given as the source filed them. Calls follow the shape of the dose curve; as a rule, active = well fitted inhibition curve with a large enough effect; inconclusive = small, poorly fitted or top-dose-only effect; inactive = no such curve, though single readings can be large or run the other way.
# Molecular target: Muscarinic acetylcholine receptor M1 (Rattus norvegicus) (UniProt P08482)
# Assay: qHTS Assay for Antagonists of Acetylcholine Muscarinic M1 Receptor: Kinetic Measurement of Intracellular Calcium Response (AID 943); also: nearly all actives have a fitted effect of over 75% in size
# Details: M1-expressing cells, kinetic intracellular calcium fluorescence; series mostly up to 35.3 µM
# Excerpt: NIH Molecular Libraries Screening Centers Network [MLSCN]
# NIH Chemical Genomics Center [NCGC]
# Acetylcholine muscarinic M1 receptor is a G-protein coupled receptor (GPCR) coupling to the Gq G protein. It is mainly expressed in brain and functionally related to the learning and memory processes. The agonists of this receptor have the potential for the treatment of Alzheimer's disease and cognitive impairments associated with Schizophrenia. Upon an activation of the M1 receptor, phosholipase C (PLC) is activated to produce inositol 1,4,5-trisphosphate (IP3) and diacyl glycerol (DAG) resulting in increase of intracellular free Ca2+ and activation of protein kinase C (PKC). The increase of intracellular calcium can be measured by the fluorescent calcium dyes, Fluo-3 and Fluo-4, using a fluorescence kinetic plate reader.
# We have obtained a M1-CHO cell line transfected with rat acetylcholine M1 receptor and optimized a calcium assay with this cell line for compound screening as a counter-screen assay for other Gq-coupled GPCRs.
# NCGC Assay Protocol Summary:
# The CHO-M1 (CHO-M1) cell line transfected with the rat acetylcholine muscarinic M1 receptor was obtained from ATCC. The cells were maintained in call culture flasks with F12 Kaighn's media (Invitrogen) supplemented with 10 % FBS, 100 units/ml penicillin, 100 ug/ml streptomycin and 250 ug/ml geneticin (Invitrogen) at 37C, 5 % CO2 in a humidified atmosphere. At 90-95 % confluence, the cells were then detached in 15 ml […] % trypsin by 3 minutes incubation at 37C and centrifuged at 1000 RPM to remove the trypsin solution. The resulting cell pellet was resuspended in the cell freezing media containing 10 % DMSO (Invitrogen) at a density of 4 x 10^7 cells/ml. The aliquots of cells at 0.5 - 1 ml per vial were frozen down slowly at 1 degree C/min using a Cryo 1 degree C freezing container in the presence of isopropanol (Nalgene Nunc, Rochster, NY) overnight in a -80C freezer. The frozen cells were then transferred to liquid nitrogen for the storage up to one year.
# The resuspended frozen cells were plated at 3 ul/well with 2000 cells in the black, tissue culture treated, clear bottom 1536-well plates. After overnight incubation at 37C, 5% CO2, 2.5 ul/well no-wash calcium dye (containing Fluo-4, BD Biosciences) were loaded and incubated at 37C, 5 % CO2 for 1 hour followed by a 10 min incubation with 20 nl compound in DMSO solution. The assay plates were then placed onto the kinetic fluorescence plate reader (FDSS-7000, Hamamatsu) for a measurement of the kinetic changes in intracellular free calcium. The basal fluorescence signal was measured for 6 times at 1 Hz followed by an addition of 1 ul of carbachol and continued 4 min measurement. The results were calculated as the maximal signal (peak) divided by the minimal signal (basal).
# 1536-well assay protocol:
# (1) 3 ul/well containing 2000 M1-CHO cells in 1536 tissue culture treated black/clear bottom plate
# (3) Add 1ul/well calcium dye (from no-wash calcium dye kit, BD Biosciences) containing […]
# (4) Incubate 1 hour at 37C with 5% CO2
# (5) Add 20 nl compound diluted in DMSO
# (6) Incubate 10 minutes at the room temp
# (7) Place the plate in FDSS-7000 instrument (Ex = 480 nm and […])
# #- read the assay plate 6 times at 1 Hz for basal signal
# #- add 1 ul/well EC80 carbachol (100 nM final)
# #- continuously read the assay plate for 4 min at 1 Hz
# Keywords: acetylcholine muscarinic M1 receptor, calcium kinetic assay, Fluo-4, high throughput screening, MLSMR, MLSCN, NIH Roadmap, qHTS and NCGC
# Chain of Muscarinic acetylcholine receptor M1 (Rattus norvegicus) (P08482 whole entry, looked up): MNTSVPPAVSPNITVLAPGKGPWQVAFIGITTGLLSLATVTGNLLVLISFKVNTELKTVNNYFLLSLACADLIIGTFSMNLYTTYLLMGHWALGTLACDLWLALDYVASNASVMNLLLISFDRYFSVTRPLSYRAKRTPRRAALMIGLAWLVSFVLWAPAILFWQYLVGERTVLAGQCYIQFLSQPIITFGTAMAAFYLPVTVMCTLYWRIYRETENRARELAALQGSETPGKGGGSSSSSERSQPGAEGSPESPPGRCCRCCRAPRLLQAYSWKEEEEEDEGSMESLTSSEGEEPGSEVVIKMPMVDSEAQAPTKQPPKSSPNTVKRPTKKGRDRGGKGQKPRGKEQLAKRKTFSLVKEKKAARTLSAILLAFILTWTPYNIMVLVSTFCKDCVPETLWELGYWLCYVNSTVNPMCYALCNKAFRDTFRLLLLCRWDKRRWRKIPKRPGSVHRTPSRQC
row,Structure (SMILES),Potency
1,O=C1NC(=O)C(c2ccccc2[N+](=O)[O-])=C1Nc1ccc(O)c(Cl)c1,inactive
2,O=c1ccc2ccc(O)c(O)c2o1,inactive
3,O=c1c(O)c(-c2cc(O)c(O)c(O)c2)oc2cc(O)cc(O)c12,inactive
4,NCCCCNCCCN,inactive
5,O=C1c2ccccc2-c2n[nH]c3cccc1c23,inactive
6,O=C(CCc1ccc(O)cc1)c1c(O)cc(O)cc1O,inactive
7,COc1ccccc1N1CCN(CCN(C(=O)C2CCCCC2)c2ccccn2)CC1,inactive
8,O=Nc1c(-c2c(O)[nH]c3cc(Br)ccc23)[nH]c2ccccc12,100 nM (active)
9,Oc1ccc(-c2nc(-c3ccc(F)cc3)c(-c3ccncc3)[nH]2)cc1,inactive
10,Cc1cc(O)c2c(c1)C(=O)c1cc(O)cc(O)c1C2=O,inactive
11,Nc1nc(OCc2ccccc2)c2[nH]cnc2n1,inactive
